We go through 29 compounds from PubChem BioAssay (NCATS).

Inconclusive results are not listed. Where a structure was tested more than once in an assay, its records may differ in their call. Values without a mark were called inactive. Activity calls are given as the source filed them. Calls come from the whole dose curve; as a rule, active = well fitted inhibition curve with a large enough effect; inconclusive = small, poorly fitted or top-dose-only effect; inactive = flat fitted curve, though single readings scatter.
% is set by controls: 0 for no effect and ±100 for the full control effect; potency is the fitted concentration of half-maximal effect.

This test deals with HaCat. Kind of test: Cytotoxic Profiling of Annotated Libraries Using Quantitative High-Throughput Screening (AID 1296008). Note: nearly all actives have a fitted effect of over 60% in size. Conditions: Five cell lines viability, CellTiter-Glo ATP luminescence, 48-72 h; max response: active compounds read low. In outline:
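Cells exposed to compounds for 48 or 72 hr at 37 degrees Celsius. Viability read as ATP-coupled luminescence with CellTiter-Glo after 10 min at room temperature.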
A general note: In ATP-based viability assays light output follows the ATP content of the culture.
Consider `C/C=C(\C)C(=O)OC1CC2C(CC=C3CC(OC4CC(OC)C(OC5CC(OC)C(OC6OC(C)C(OC7OC(CO)C(O)C(O)C7O)C(OC)C6O)C(C)O5)C(C)O4)CCC32C)C2(O)CCC(C(C)=O)C12C` (stereo not given), for which the compound was called inactive. For the compound `Clc1ccc(OCC2=NCCN2)cc1Cl`, the result was inactive. Consider `N#CC(OC1OC(COC2OC(CO)C(O)C(O)C2O)C(O)C(O)C1O)c1ccccc1` (stereo not given), for which the compound was called inactive. Turning to `C/C=C(\C)C(=O)OC1C(C)OC(OC2C(C)OC(OC3CCC4(C)C(=CCC5C4CCC4(C)C(C(C)OC6OC(COC7OC(CO)C(O)C(O)C7O)C(O)C(O)C6O)CCC54O)C3)CC2OC)C(O)C1OC` (stereo not given), the result was inactive.

Regarding `CCCCCCn1c(=O)c(C(=O)Nc2ccc(C(=O)OCCC)cc2)c(O)c2ccccc21`, the call was inactive.

For `CCOc1ccccc1-n1c(C(C)N2CCN(C(=O)COc3ccc(Cl)cc3)CC2)nc2ccccc2c1=O` (stereo not given), the Potency was 18600 nM (active) and the max response was -19.2%. With `CCN1C[C@]2(COC(=O)c3ccccc3N3C(=O)C[C@H](C)C3=O)CC[C@H](OC)[C@@]34[C@@H]5C[C@H]6[C@H](OC)[C@@H]5[C@](O)(C[C@@H]6OC)[C@](O)([C@@H](OC)[C@H]23)[C@@H]14`, the max response was -1.58%.

Regarding `CN[C@H]1[C@H](O)[C@H](O[C@@H]2[C@@H](O)[C@H](O[C@H]3O[C@H]([C@H](C)O)[C@@H](O)[C@H](O)[C@H]3N)[C@@H](N)C[C@H]2N)OC[C@@]1(C)O`, the compound was called inactive. Take `CC(C)=C1CC[C@]23CO[C@H](C2)[C@@](O)(C(=O)O)CCC13` (stereo not given in full): the max response is -7.37%. Take `OC1(c2ccc(Cl)cc2)c2ccccc2C2=NCCN21` (stereo not given): the max response was 0.153%. Take `CC[C@H]1CN2CC[C@H]1C[C@H]2[C@H](O)c1ccnc2ccc(OC)cc12`: the outcome was inactive. `C[C@@]12C[C@@H](c3ccoc3)OC(=O)C1CC[C@]1(C)[C@H]2[C@H]2C=C[C@]1(O)C(=O)O2` (stereo not given in full): the max response was -0.33%. Turning to `COC(=O)[C@@]12C(=O)C(C)C(=O)[C@]1(C)C(C)=C[C@H]1[C@]3(C=O)CC[C@H](OC(C)=O)C(C)(C)[C@H]3CC[C@@]12C` (stereo not given in full), the outcome was inactive.

`CCc1c(C(=O)C(N)=O)c2c(OCC(=O)OC)cccc2n1Cc1ccccc1`: the max response is -4%.

Regarding `CN(C)CCc1c[nH]c2ccc(CN3CCN(C)S3(=O)=O)cc12`, the result was inactive.

In the case of `Cn1ncnc1COc1nn2c(-c3c(F)cccc3F)nnc2cc1C1CCC1`, the call was inactive.

Regarding `CCN1C[C@]2(OC(=O)c3ccccc3NC(C)=O)CC[C@H](OC)[C@@]34[C@@H]2C[C@@H]([C@@H]13)[C@@]1(O)C[C@H](OC)[C@H]2C[C@@H]4[C@]1(O)[C@H]2OC`, the compound was called inactive.

Turning to `CC(N)Cc1c[nH]c2ccccc12` (stereo not given), the max response was -7.15%. In the case of `CCN1C[C@]2(COC)[C@H](O)C[C@H](OC)[C@]34[C@@H]5C[C@]6(O)[C@H](OC(=O)c7ccccc7)[C@@H]5[C@@](O)([C@H]([C@H](OC)[C@H]23)[C@@H]14)[C@@H](O)[C@@H]6OC`, the max response is 1.58%. For `CC(C)(C)c1cc(C(C)(C)C)c2c(c1)C(O)(C(F)(F)F)C(=O)O2` (stereo not given), the result was inactive. Regarding `CN1[C@H]2C[C@H](OC(=O)[C@H](CO)c3ccccc3)C[C@@H]1[C@@H](O)C2`, the result was inactive. For the compound `COc1cc2c(cc1OC)[C@@]13CCN4CC5=CCO[C@H]6CC(=O)N2[C@H]1[C@H]6[C@H]5C[C@H]43`, the max response was -7.03%. The same measure, in the same setting: then `CC(=O)O[C@H]1C[C@@H](OC(C)=O)C(C)(C)C2C[C@@H](O)[C@]3(C)C(CC[C@@]4(C)[C@H](C5=CC(=O)OC5O)C[C@H]5O[C@]543)[C@]21C` (stereo not given in full), with -10.3%; and `CC1=C2C[C@H]3[C@@H](CC=C4C[C@@H](O)CC[C@@]43C)[C@@H]2CC[C@]12O[C@@H]1C[C@H](C)CN[C@H]1[C@H]2C`, with 3.98%. With `CCCN1CCO[C@H]2c3cc(O)ccc3OC[C@@H]21`, the max response is 3.96%. For the compound `C[C@H]1O[C@@H](O[C@H]2C[C@@H](O)[C@]3(CO)C4C(CC[C@]3(O)C2)[C@@]2(O)CC[C@H](C3=CC(=O)OC3)[C@@]2(C)C[C@H]4O)[C@@H](O)[C@@H](O)[C@H]1O` (stereo not given in full), the Potency was 968 nM (active). For `CC(C)(O)[C@H]1O[C@H]2CC[C@@]3(C)[C@@](O)(CC[C@H]4Cc5c([nH]c6ccccc56)[C@@]43C)C2=CC1=O`, the max response was 0.588%. Regarding `CC12CCC3C(CCC4(O)CC(O)CCC34C=O)C1(O)CCC2C1=CC(=O)OC1` (stereo not given), the Potency is 1640 nM (active). For the compound `CC(=O)OC12C(O)C(C)C3(O)C4C=C(C)C(=O)C4CC(CO)=CC3C1C2(C)C` (stereo not given), the max response was -13.8%.
